Records with an inconclusive call do not appear. Activity calls are given as the source filed them. Calls follow the shape of the dose curve; as a rule, active = well fitted curve in the direction sought with a large enough effect; inconclusive = small, poorly fitted or top-dose-only effect, or another doubt; inactive = no such curve, though single readings can be large; an effect the other way counts as inactive or inconclusive.
Assays:
[1] = Quantitative High-Throughput drug screen in 47 multiple myeloma cell lines against the NCATS MIPE library collection: FR4_PLB cell viability assay (AID 1918924; also: nearly all actives have a fitted effect of over 35% in size; also: potency is read from the fitted curve at half-maximal effect)
In short: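 Primary qHTS used for cherry-picking: cells at 500/well, library compounds for 48 h (37C, 5% CO2), luminescent ATP assay.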

[2] = Quantitative High-Throughput drug screen in 47 multiple myeloma cell lines against the NCATS MIPE library collection: Delta47_JCRB cell viability assay (AID 1918925; also: nearly all actives have a fitted effect of over 45% in size; also: potency is read from the fitted curve at half-maximal effect)
In short: (§1)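 Steps: seed 500 cells per well; pin-transfer MIPE 4.0 library; incubate 48 h at 37C, 5% CO2, humidified; add CellTiter-Glo, 5 min room temperature; read luminescence.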

[3] = Quantitative High-Throughput drug screen in 47 multiple myeloma cell lines against the NCATS MIPE library collection: EJM_DSMZ cell viability assay (AID 1918926; also: nearly all actives have a fitted effect of over 30% in size; also: potency is read from the fitted curve at half-maximal effect)
In short: as §1

[4] = Quantitative High-Throughput drug screen in 47 multiple myeloma cell lines against the NCATS MIPE library collection: AMO1_DSMZ cell viability assay (AID 1918927; also: nearly all actives have a fitted effect of over 30% in size; also: potency is read from the fitted curve at half-maximal effect)
In short: as §1

[5] = Quantitative High-Throughput drug screen in 47 multiple myeloma cell lines against the NCATS MIPE library collection: ARP1_JJKsccF8 cell viability assay (AID 1918928; also: nearly all actives have a fitted effect of over 40% in size; also: potency is read from the fitted curve at half-maximal effect)
In short: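 Myeloma cells at 500 per well in 1536-well format treated with MIPE 4.0 library by pin transfer for 48 h at 37C, 5% CO2. Viability from ATP luminescence (CellTiter-Glo), normalized to DMSO (100%) and media-only (0%) wells.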

[6] = Primary fluorescence-based thiol-reactive (MSTI) qHTS assay for identification of artifact compounds. (AID 1845221);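 also: series mostly up to about 54 µM; thiol-reactive compounds lower the probe fluorescence signal; nearly all actives have a fitted effect of over 65% in size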
In short: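 Curve-fitted percent inhibition (4-parameter Hill) derived from fluorescence, Ex 525/Em 598 nm, scaled with Acetyl-MSTI and MSTI; 1 h incubation at room temperature.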

[7] = Primary redox qHTS assay for identification of artifact compounds. (AID 1845223)
In short: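 Amplex Red (25 uM) and HRP (250 mU/mL) in HBSS, with compounds for 15 min, then 250 uM DTT for 30 min, room temperature, dark. Fluorescence 525/598 nm read; normalized to DMSO and 10 uM DA3003; Hill fit.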

SMILES | Potency [1] | Potency [2] | Potency [3] | Potency [4] | Potency [5] | Potency [6] | Potency [7]
CO[C@@H]1[C@@H](O)[C@H](O)[C@@H](n2c3c(Cl)cccc3c3c4c(c5c6cccc(Cl)c6[nH]c5c32)C(=O)NC4=O)O[C@@H]1CO | 3.32 µM (active) | 0.59 µM (active) | 2.64 µM (active) | 0.166 µM (active) | – | – | –
COc1cc2c(Nc3ccc(Cl)c(Cl)c3F)ncnc2cc1OCC1C[C@@H]2CN(C)C[C@H]2C1 | 14.8 µM (active) | 2.35 µM (active) | 2.96 µM (active) | 8.33 µM (active) | 8.33 µM (active) | – | –
O=C(C[C@@H]1CC=CCCC(=O)O[C@H](c2ccccc2)CNC1=O)NCc1ccc(Cl)cc1 | 16.6 µM (active) | 10.5 µM (active) | 0.0012 µM (active) | – | – | – | –
NC(=O)c1ncn([C@@H]2O[C@H](CO)[C@@H](O)[C@@H]2O)c1O | 18.7 µM (active) | inactive | inactive | inactive | – | – | –
C=CCNC1=C2C[C@@H](C)C[C@H](OC)[C@@H](O)[C@@H](C)C=C(C)[C@H](OC(N)=O)[C@@H](OC)C=CC=C(C)C(=O)NC(=CC1=O)C2=O | 0.662 µM (active) | 1.05 µM (active) | 4.18 µM (active) | 0.0935 µM (active) | 0.148 µM (active) | – | –
O=C(C=CC#Cc1cccc(NS(=O)(=O)c2ccccc2)c1)NO | 1.18 µM (active) | 1.18 µM (active) | 5.9 µM (active) | – | – | – | –
COc1cc(C=CC(=O)CC(=O)C=Cc2ccc(O)c(OC)c2)ccc1O | 10.8 µM (active) | 4.29 µM (active) | 21.5 µM (active) | 5.4 µM (active) | 8.55 µM (active) | – | –
Cn1cc(-c2ccc3ncc(Cc4ccc5ncccc5c4)n3n2)cn1 | inactive | – | inactive | 14.8 µM (active) | inactive | inactive | inactive

From PubChem BioAssay (NCATS)
